Test results published in PubChem BioAssay (Tox21).
Inconclusive results are not listed. Active and inactive are the calls of the source. Unless noted, the call rests on the fitted dose curve; in most records, active means well fitted curve in the direction sought with a large enough effect in the repeat runs; inconclusive means weak or mixed curves; inactive means no such curve, though single readings can be large; an effect the other way counts as inactive or inconclusive.

Experiments:
[1] = qHTS assay to identify small molecule antagonists of the estrogen receptor alpha (ER-alpha) signaling pathway using the BG1 cell line in the presence of 0.1 nM 17-beta-estradiol - cell viability counter screen (AID 1259241); further: on the % scale 0 is the no-effect control and ±100 the full control effect; nearly all actives have a fitted effect of over 40% in size
How it was run: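 Measures cytotoxicity alongside the ER-alpha antagonist readout: VM7Luc4E2 cells, charcoal-stripped serum, 0.1 nM 17beta-estradiol final, 22 hr compound incubation at 37C, CellTiter-Fluor fluorescence.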

[2] = qHTS assay to identify small molecule antagonists of the androgen receptor (AR) signaling pathway using the MDA cell line in the presence of 0.5 nM R1881 - cell viability counter screen (AID 1259242); further: on the % scale 0 is the no-effect control and ±100 the full control effect; nearly all actives have a fitted effect of over 45% in size
How it was run: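 Human breast carcinoma MDA-kb2 cells, cultured without CO2, receive compounds alongside 0.5 nM (final) R1881 agonist. After 16 hr at 37C, viability is taken as live-cell protease signal.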

[3] = biological target: Estrogen receptor (Homo sapiens) (UniProt P03372); assay: qHTS assay to identify small molecule antagonists of the estrogen receptor alpha (ER-alpha) signaling pathway using the BG1 cell line in the presence of 0.1 nM 17-beta-estradiol (AID 1259244); further: on the % scale 0 is the no-effect control and ±100 the full control effect; nearly all actives have a fitted effect of over 50% in size
How it was run: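 Seeding of stripped-serum-adapted VM7Luc4E2 cells, 24 h attachment, compound transfer, then 0.1 nM final 17beta-estradiol; after 22 h incubation, ONE-Glo reagent and luminescence reading.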

[4] = qHTS assay to identify small molecule HDAC inhibitors (AID 1259364);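 further: wild-type HCT-116 cells with endogenous class I/II HDAC activity; top concentration of the series differs between compounds; on the % scale 0 is the no-effect control and ±100 the full control effect; nearly all actives have a fitted effect of over 45% in size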
How it was run: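 After a 2 hr compound incubation (37C, 5% CO2), HCT-116 cells seeded at 1,500/well the day before received HDAC-Glo reagent; signal read as luminescence after 30 min at room temperature.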

[5] = qHTS assay to identify small molecule HDAC inhibitors - cell viability counter screen (AID 1259365); further: series mostly up to about 92 µM; on the % scale 0 is the no-effect control and ±100 the full control effect; nearly all actives have a fitted effect of over 50% in size
How it was run: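 Following a 2hr exposure of overnight-plated wild-type HCT-116 cells to DMSO-delivered compounds, CellTiter-Glo was added and luminescence recorded after 30min at room temperature.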

[6] = qHTS assay to identify small molecule agonists of the sonic hedgehog signaling (Shh) pathway - cell viability counter screen (AID 1259366); further: on the % scale 0 is the no-effect control and ±100 the full control effect; nearly all actives have a fitted effect of over 50% in size
How it was run: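 After a 4hr attachment at 37C, NIH/3T3 cells bearing an integrated Gli1-driven luciferase reporter were dosed with compounds. Treatment lasted 24hr, with the final hour including CellTiter-Fluor for a fluorescence viability measurement.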

[7] = qHTS assay to identify small molecule antagonists of the sonic hedgehog signaling (Shh) pathway - cell viability counter screen (AID 1259367); further: on the % scale 0 is the no-effect control and ±100 the full control effect; nearly all actives have a fitted effect of over 55% in size
How it was run: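 Cytotoxicity was assessed in parallel with Shh reporter activity by measuring live-cell protease fluorescence (CellTiter-Fluor) in NIH/3T3 cells stably carrying Gli1-Luc, treated with compound under conditioned medium stimulation for 23 hr plus 1 hr reagent incubation.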

[8] = qHTS assay to identify small molecule agonists of the sonic hedgehog signaling (Shh) pathway (AID 1259368; calls by dose curve;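 further: NIH/3T3-derived 3T3Gli1-Luc cells carrying a stable Gli1-driven firefly luciferase reporter; series mostly up to about 92 µM; on the % scale 0 is the no-effect control and ±100 the full control effect; nearly all actives have a fitted effect of over 15% in size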)
How it was run: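 Stable NIH/3T3 Gli1-Luc reporter clone; 24 hr cpd exposure after a 4 hr settling period; luminescence endpoint.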

[9] = qHTS assay to identify small molecule antagonists of the sonic hedgehog signaling (Shh) pathway (AID 1259369; calls by dose curve; further: on the % scale 0 is the no-effect control and ±100 the full control effect; nearly all actives have a fitted effect of over 45% in size)
How it was run: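 Gli1 transcriptional reporter (firefly Luc) in NIH/3T3 background, conditioned-medium activated. 24hr exposure, luminescence endpoint.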

[10] = qHTS assay to identify small molecule agonists of the androgen receptor (AR) signaling pathway in the presence of an antagonist - cell viability counter screen (AID 1259379);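 further: MDA-kb2 human breast cancer cells carrying an MMTV luciferase reporter; series mostly up to about 92 µM; on the % scale 0 is the no-effect control and ±100 the full control effect; nearly all actives have a fitted effect of over 25% in size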
How it was run: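 Counter screen for cell viability run in parallel with the AR agonist-mode luciferase assay. MDA-kb2 cells were co-treated with nilutamide (3.0uM final) and compounds, then incubated 16 hr at 37C, and CellTiter-Fluor fluorescence was measured.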

[11] = qHTS assay to identify small molecule agonists of the estrogen receptor beta (ER-beta) signaling pathway - cell viability counter screen (AID 1259380); further: on the % scale 0 is the no-effect control and ±100 the full control effect; nearly all actives have a fitted effect of over 30% in size
How it was run: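 In this qHTS counter screen, HEK293T cells carrying an ER-beta/UAS beta-lactamase reporter, grown in 2% charcoal-stripped FBS, received compound for 16 hr; ATP-based CellTiter-Glo luminescence was then read after 30 min at room temperature.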

[12] = qHTS assay to identify small molecule antagonists of the estrogen receptor beta (ER-beta) signaling pathway - cell viability counter screen (AID 1259382); further: series mostly up to about 92 µM; on the % scale 0 is the no-effect control and ±100 the full control effect; nearly all actives have a fitted effect of over 55% in size
How it was run: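 HEK293T ER-beta-UAS-bla, 2% charcoal-stripped FBS; compounds + 1nM E2 16 hr 37C; CellTiter-Glo luminescence, 30 min RT.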

[13] = biological target: Estrogen receptor (Homo sapiens) (UniProt P03372); assay: qHTS assay to identify small molecule agonists of the estrogen receptor alpha (ER-alpha) signaling pathway in the presence of an antagonist (AID 1259383; calls by dose curve; further: top concentration of the series differs between compounds; on the % scale 0 is the no-effect control and ±100 the full control effect; nearly all actives have a fitted effect of over 15% in size)
How it was run: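 ER-alpha agonism measured under antagonist challenge: 10.0nM ICI-182,780 (final) plus compound, 15 concentrations, 22hr, VM7Luc4E2 ERE-luciferase cells. Read by luminescence.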

[14] = qHTS assay to identify small molecule agonists or antagonists of the thyroid stimulating hormone receptor (TSHR) signaling pathway - wild type cell line counter screen (AID 1259384; calls by dose curve; further: on the % scale 0 is the no-effect control and ±100 the full control effect)
How it was run: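 Wild-type HEK293 cells were plated 18 h at 37 C/5% CO2, pin-dosed with compound plus Ro20-1724 medium, held 30 min at room temperature, then given cAMP-d2 and anti-cAMP-cryptate; fluorescence was read after 1 h. Fifteen concentrations, triplicate.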

[15] = biological target: Thyrotropin receptor (Homo sapiens) (UniProt P16473); assay: qHTS assay to identify small molecule antagonists of the thyroid stimulating hormone receptor (TSHR) signaling pathway (AID 1259385; calls by dose curve; further: on the % scale 0 is the no-effect control and ±100 the full control effect; nearly all actives have a fitted effect of over 20% in size)
How it was run: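 TSHR-HEK293 cells were plated and held 18 h at 37C/5% CO2, then given compound plus Ro20-1724 and stimulated with TSH at 1.5 ng/mL final. After 30 min at room temperature, cAMP was detected with cAMP-d2/anti-cAMP-cryptate (1 h) by fluorescence.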

[16] = biological target: Estrogen receptor beta (Homo sapiens) (UniProt Q92731); assay: qHTS assay to identify small molecule agonists of the estrogen receptor beta (ER-beta) signaling pathway (AID 1259377; active means well fitted activation curve with a large enough effect in the signal ratio in the repeat runs, not every such curve was filed as active; the % refers to the signal ratio; further: on the % scale 0 is the no-effect control and ±100 the full control effect)
How it was run: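 In HEK293T cells bearing a UAS-beta-lactamase reporter under ER-beta control, DMSO-delivered compounds were incubated for 16 hr at 37C. Activity was detected as fluorescence 2 hours after LiveBLAzer B/G FRET substrate addition.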

[17] = biological target: Estrogen receptor beta (Homo sapiens) (UniProt Q92731); assay: qHTS assay to identify small molecule antagonists of the estrogen receptor beta (ER-beta) signaling pathway (AID 1259378; active means well fitted inhibition curve with a large enough effect in the signal ratio in the repeat runs, not every such curve was filed as active; the % refers to the signal ratio; further: on the % scale 0 is the no-effect control and ±100 the full control effect)
How it was run: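 ER-beta-UAS-bla HEK293T (GripTite) cells in 2% charcoal-stripped FBS medium were preincubated 6 hr at 37C, dosed with compound, then stimulated with 1 nM E2 (final) for 16 hr; beta-lactamase reporter read by B/G FRET fluorescence after 2 hr substrate loading.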

[18] = biological target: Androgen receptor (Homo sapiens) (UniProt P10275); assay: qHTS assay to identify small molecule agonists of the androgen receptor (AR) signaling pathway in the presence of an antagonist (AID 1259381; calls by dose curve; further: potency means the concentration at half of the fitted maximal effect; nearly all actives have a fitted effect of over 15% in size)
How it was run: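 AR antagonist background: nilutamide 3.0uM final. Cell line: MDA-kb2, MMTV-driven luciferase, responsive to both AR and GR. Exposure 16hr, 37C, no CO2; ONE-Glo luminescence.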

[19] = qHTS assay to identify small molecule phospholipidosis (PLD) inducers (AID 1259344; active means well fitted curve in the direction sought with a large enough effect; an effect the other way counts as inactive or inconclusive; further: on the % scale 0 is the no-effect control and ±100 the full control effect)
How it was run: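 Cells (HepG2, 900 per well) attach for 4 h, receive LipidTOX Red and compound together, incubate 24 h at 37 C, are fixed 30 min with paraformaldehyde/Hoechst, then imaged at one site per well.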

Estrogen receptor beta (Homo sapiens), sequence (Q92731 whole entry, looked up): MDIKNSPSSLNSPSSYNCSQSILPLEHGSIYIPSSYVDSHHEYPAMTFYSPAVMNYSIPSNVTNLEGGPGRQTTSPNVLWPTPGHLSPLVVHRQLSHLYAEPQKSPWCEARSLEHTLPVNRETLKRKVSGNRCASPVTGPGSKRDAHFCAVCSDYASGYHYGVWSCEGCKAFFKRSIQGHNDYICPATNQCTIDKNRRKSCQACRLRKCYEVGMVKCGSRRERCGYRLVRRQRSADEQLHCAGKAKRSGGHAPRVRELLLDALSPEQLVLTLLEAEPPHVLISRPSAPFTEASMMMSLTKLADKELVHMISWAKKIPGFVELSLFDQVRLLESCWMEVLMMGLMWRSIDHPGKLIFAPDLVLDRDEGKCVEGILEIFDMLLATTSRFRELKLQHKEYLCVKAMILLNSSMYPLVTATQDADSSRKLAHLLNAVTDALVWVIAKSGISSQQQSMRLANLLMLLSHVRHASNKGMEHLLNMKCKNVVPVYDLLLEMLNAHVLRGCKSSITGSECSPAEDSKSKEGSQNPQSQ
Thyrotropin receptor (Homo sapiens), sequence (P16473 whole entry, looked up): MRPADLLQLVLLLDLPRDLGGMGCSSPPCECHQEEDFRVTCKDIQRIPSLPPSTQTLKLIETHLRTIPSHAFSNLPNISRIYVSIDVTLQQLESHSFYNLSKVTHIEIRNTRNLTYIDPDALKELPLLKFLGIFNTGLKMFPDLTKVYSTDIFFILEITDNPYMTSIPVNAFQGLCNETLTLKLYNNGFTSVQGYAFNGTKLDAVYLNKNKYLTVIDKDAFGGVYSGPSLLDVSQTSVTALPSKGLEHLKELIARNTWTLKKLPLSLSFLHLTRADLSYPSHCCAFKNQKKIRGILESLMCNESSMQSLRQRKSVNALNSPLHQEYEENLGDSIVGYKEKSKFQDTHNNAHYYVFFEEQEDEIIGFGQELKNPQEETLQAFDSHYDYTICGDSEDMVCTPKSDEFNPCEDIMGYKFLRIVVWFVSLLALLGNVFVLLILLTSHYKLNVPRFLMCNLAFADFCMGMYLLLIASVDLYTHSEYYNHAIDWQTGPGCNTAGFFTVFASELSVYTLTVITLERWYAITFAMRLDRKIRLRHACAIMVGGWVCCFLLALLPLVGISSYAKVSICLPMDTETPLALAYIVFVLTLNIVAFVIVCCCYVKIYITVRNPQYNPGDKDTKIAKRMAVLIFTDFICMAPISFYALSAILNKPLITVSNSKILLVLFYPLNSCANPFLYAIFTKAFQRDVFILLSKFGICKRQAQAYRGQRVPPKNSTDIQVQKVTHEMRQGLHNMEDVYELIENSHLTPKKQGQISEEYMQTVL
Estrogen receptor (Homo sapiens), sequence (P03372 whole entry, looked up): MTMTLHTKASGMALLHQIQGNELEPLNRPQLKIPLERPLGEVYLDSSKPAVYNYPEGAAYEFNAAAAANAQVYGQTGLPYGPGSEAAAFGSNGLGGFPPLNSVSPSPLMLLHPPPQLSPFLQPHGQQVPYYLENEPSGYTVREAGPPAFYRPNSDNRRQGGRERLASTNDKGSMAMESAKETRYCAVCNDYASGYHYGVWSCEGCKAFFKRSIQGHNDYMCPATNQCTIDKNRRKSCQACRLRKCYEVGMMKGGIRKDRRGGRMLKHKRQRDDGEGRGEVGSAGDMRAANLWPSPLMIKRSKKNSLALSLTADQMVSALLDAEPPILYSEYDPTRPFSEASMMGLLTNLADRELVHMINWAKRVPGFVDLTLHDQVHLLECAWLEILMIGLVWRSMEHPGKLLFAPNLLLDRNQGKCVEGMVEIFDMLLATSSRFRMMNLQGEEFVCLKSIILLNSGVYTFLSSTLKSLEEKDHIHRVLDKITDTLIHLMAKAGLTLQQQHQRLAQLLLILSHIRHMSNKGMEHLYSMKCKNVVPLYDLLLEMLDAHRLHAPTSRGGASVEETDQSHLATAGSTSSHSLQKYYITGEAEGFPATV
Androgen receptor (Homo sapiens), sequence (P10275 whole entry, looked up): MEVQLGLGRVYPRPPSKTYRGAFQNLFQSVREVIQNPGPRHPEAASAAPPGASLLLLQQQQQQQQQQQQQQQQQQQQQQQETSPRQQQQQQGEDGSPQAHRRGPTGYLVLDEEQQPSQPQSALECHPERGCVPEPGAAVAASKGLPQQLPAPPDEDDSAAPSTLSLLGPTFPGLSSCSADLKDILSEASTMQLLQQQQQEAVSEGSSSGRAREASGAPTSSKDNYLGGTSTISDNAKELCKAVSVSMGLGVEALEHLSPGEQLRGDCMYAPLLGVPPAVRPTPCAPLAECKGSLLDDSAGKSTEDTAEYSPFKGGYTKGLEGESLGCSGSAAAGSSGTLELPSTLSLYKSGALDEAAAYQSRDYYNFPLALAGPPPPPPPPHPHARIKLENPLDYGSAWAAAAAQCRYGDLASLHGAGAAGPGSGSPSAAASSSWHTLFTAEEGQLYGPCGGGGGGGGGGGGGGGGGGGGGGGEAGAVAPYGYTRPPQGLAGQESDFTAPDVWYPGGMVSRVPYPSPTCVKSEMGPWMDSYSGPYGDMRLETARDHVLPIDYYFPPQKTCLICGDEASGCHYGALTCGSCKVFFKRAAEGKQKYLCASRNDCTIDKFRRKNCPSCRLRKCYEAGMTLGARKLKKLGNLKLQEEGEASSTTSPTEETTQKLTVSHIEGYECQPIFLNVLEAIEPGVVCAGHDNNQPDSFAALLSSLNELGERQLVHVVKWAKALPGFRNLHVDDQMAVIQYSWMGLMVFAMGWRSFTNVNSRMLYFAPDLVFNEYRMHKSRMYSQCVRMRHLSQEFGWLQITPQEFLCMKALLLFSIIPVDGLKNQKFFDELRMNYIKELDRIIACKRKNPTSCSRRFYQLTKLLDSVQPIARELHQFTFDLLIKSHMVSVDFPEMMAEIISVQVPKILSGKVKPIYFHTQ

CC/C=C\CCOC(C)OCC (stereo unspecified)
inactive: outcome [1] | outcome [2] | outcome [3] | Potency [4] | outcome [5] | Potency [6] | Potency [7] | outcome [8] | Potency [9] | Potency [10] | Potency [11] | outcome [12] | outcome [13] | outcome [14] | outcome [15]

O=C(O)c1cc(C(=O)O)cc(C(=O)O)c1
inactive: outcome [1] | outcome [2] | outcome [3] | Potency [4] | outcome [5] | Potency [6] | outcome [8] | Potency [10] | Potency [11] | outcome [12] | outcome [13] | outcome [14] | outcome [15]

CN1C(C)(C)CC(O)CC1(C)C
inactive: outcome [1] | outcome [2] | outcome [3] | Potency [4] | outcome [5] | Potency [6] | Potency [7] | outcome [8] | Potency [9] | Potency [16] | Potency [17] | Potency [10] | Potency [11] | outcome [12] | outcome [13] | outcome [14] | outcome [15]

O=C(O)CCCC[P+](c1ccccc1)(c1ccccc1)c1ccccc1
inactive: outcome [1] | outcome [2] | outcome [3] | Potency [4] | outcome [5] | Potency [6] | Potency [7] | outcome [8] | Potency [10] | Potency [11] | outcome [12] | outcome [13] | outcome [14] | outcome [15]

CCCC(=O)O[C@]1(C(=O)CC)CC[C@H]2[C@@H]3CCC4=CC(=O)CC[C@]4(C)[C@H]3[C@@H](O)C[C@@]21C
active: Potency [18] 13.3 nM
inactive: outcome [1] | outcome [2] | outcome [3] | Potency [4] | outcome [5] | Potency [6] | Potency [7] | outcome [8] | Potency [16] | Potency [10] | outcome [13]

C[N+]1(C)CCCC(OC(=O)C(O)(c2ccccc2)c2ccccc2)C1 (stereo unspecified)
inactive: outcome [1] | outcome [2] | outcome [3] | outcome [19] | Potency [4] | outcome [5] | Potency [6] | Potency [7] | outcome [8] | Potency [10] | Potency [11] | outcome [12] | outcome [13]

NC(CCC(=O)O)C(=O)O (stereo unspecified)
inactive: outcome [1] | outcome [2] | outcome [3] | Potency [4] | outcome [5] | Potency [6] | Potency [7] | outcome [8] | Potency [9] | Potency [10] | Potency [11] | outcome [13] | outcome [14]

CCOC(=O)c1ccccc1
inactive: outcome [1] | outcome [2] | outcome [3] | Potency [4] | outcome [5] | Potency [6] | Potency [7] | outcome [8] | Potency [9] | Potency [16] | Potency [17] | Potency [10] | Potency [11] | outcome [12] | outcome [13]

CCCCN1C=CN(C)C1
inactive: activity change, negative = cytotoxicity [1] 0.391% [at 19 µM] | viability change, negative = cytotoxic [2] 0.923% [at 19 µM] | activity change, negative = inhibition [3] 8.85% [at 19 µM] | activity change, negative = inhibition [4] -8.42% [at 19 µM] | activity change, negative = cytotoxicity [5] 5.24% [at 19 µM] | viability change, negative = cytotoxic [6] 3.43% [at 19 µM] | viability change, negative = cytotoxic [7] 0.731% [at 19 µM] | activity change [8] 1.75% [at 18.9 µM] | activity change, negative = inhibition [9] 0.745% [at 19 µM] | activity change, negative = cytotoxicity [10] 0.886% [at 19 µM] | activity change, negative = cytotoxicity [11] 2.46% [at 19 µM] | activity change, negative = cytotoxicity [12] -4.66% [at 19 µM] | activation [13] 0.706% [at 19 µM] | cAMP activity change [14] -4.22% [at 18.9 µM]
